Tb hexokinase: Trypanosoma brucei hexokinase 1 inhibitors, primary screen, biochemical, G6PDH-coupled NADH absorbance, MLSCN library; recombinant TbHK1, G6PDH-coupled NADH A340; inhibition, % at 10 µM; actives 0.11% (n = 220,000);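 active = inhibition of 50% or more in the single-dose primary screen; inactive = inhibition below 50%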
ROMK mod: ROMK potassium channel modulators, primary screen, cell-based, thallium flux, MLSMR library | B-score at 10 µM | actives 2% (n = 130,000) | ATP-sensitive inward rectifier potassium channel 1 (Homo sapiens), P48048 | AID 1918, 2009 | Tet-inducible ROMK, thallium flux fluorescence; actives lie on both sides;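 active = signal ratio slope over the read window, or its plate-corrected B-score, at least 3 SD from the plate mean, either direction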;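 note: B-score of the F/F0 ratio slope over 7 to 12 s after thallium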
Target sequence (P48048 whole entry, looked up): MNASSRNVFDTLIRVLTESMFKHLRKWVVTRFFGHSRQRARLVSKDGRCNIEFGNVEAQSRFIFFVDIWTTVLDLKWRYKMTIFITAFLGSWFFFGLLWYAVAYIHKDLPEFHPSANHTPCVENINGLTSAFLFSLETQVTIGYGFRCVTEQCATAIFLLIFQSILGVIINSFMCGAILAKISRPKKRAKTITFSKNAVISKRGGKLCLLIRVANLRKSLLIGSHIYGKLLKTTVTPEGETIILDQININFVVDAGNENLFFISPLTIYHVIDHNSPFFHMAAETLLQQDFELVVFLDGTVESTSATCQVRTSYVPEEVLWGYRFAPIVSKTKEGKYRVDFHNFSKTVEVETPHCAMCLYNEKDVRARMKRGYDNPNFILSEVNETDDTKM
HSV augment: enhancers of HSV replication in host cells, fold increase, host cell viability. HSV replication augmentation in cells. maximum fold increase. actives 0.005% (n = 220,000); in the data active = maximum fold increase above about 1.5; inconclusive = no clear call, values can overlap the other calls; tested in PC3 cells
Ins promoter up: insulin promoter activators in MIN6 cells, imaging, high-content screening, mouse beta cells; MIN6 insulin promoter-GFP reporter; active compounds read high; z-score at 5 µM; actives 0.3% (n = 190,000); AID 1625, 2009;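 active = z-score above 3 at 5 µM with at least 500 cells counted in the well; inconclusive = wells under 500 cells, flagged as cytotoxic or low count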
Insulin prom inh: inhibitors of insulin promoter-driven GFP, primary screen, imaging, TRM-6 cells (human fetal islet line), eGFP reporter, cell count. reporter expression induced with tamoxifen. inhibition, % at 2 µM. actives 0.9% (n = 130,000). AID 1273, 2008;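 active = inhibition above the mean plus 3 SD, with well images judged a real hit on visual review, cut at about 60% in these data, passing the limit was not always enough; inconclusive = inhibition over the cutoff but images rejected on review; inactive = inhibition not above the cutoff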
ROMK retest: ROMK channel modulator hit retest, confirmation, cell-based, thallium flux, duplicate, resupplied hits; shares compounds with ROMK mod; fluorescence ratio; active compounds read low; normalized thallium flux (F/F0 slope) at 10 µM; actives 54% (n = 3,000);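 active = Flux at 10 µM at least 3 SD below or above vehicle control mean in one or both replicates; inconclusive = no clear call, values can overlap the other calls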
* = called active by the depositor. The entries come from a sample that favours hits as a whole.

What do the screens show for `CCN1C(=O)/C(=C/c2ccc(C)s2)NC1=S`?
Tb hexokinase: -10; ROMK mod: 4.6*; HSV augment: inactive; Ins promoter up: -0.76; Insulin prom inh: -4; ROMK retest: 0.094

What do the screens show for `CC1=C(C#N)c2nc(N)c(C#N)c(C)c2/C1=C\c1ccc(C)cc1`?
Tb hexokinase: -5; HSV augment: inactive; Ins promoter up: 0.74; Insulin prom inh: -46; ROMK retest: 0.043*

Results for Cc1c(NC(=O)/C(C#N)=C/c2ccc(-c3ccccc3Cl)o2)c(=O)n(-c2ccccc2)n1C ?
Tb hexokinase: -17; Ins promoter up: -1.6; ROMK retest: 0.056*

Results for COc1ccccc1Sc1nc(-c2ccccn2)ncc1OC ?
Tb hexokinase: -3; ROMK mod: 0.44; HSV augment: inactive; Ins promoter up: -1.1; Insulin prom inh: 51

What do the screens show for `Cc1cc(C)c2[nH]c(=O)c(C(c3nnnn3C(C)(C)C)N(Cc3ccco3)CC3CCCO3)cc2c1` (stereo not given)?
Tb hexokinase: -24; ROMK mod: -3.3*; HSV augment: inactive; Insulin prom inh: -9; ROMK retest: 0.058*

Results for COc1ccc(C(=O)OCCNC(=O)c2c(Cl)nc3ccccn23)cc1 ?
Tb hexokinase: -3; HSV augment: inactive; Ins promoter up: -0.45; Insulin prom inh: -15; ROMK retest: 0.059*

Results for CCc1nc(NCCCN2CCOCC2)c2oc3ccccc3c2n1 ?
Tb hexokinase: 4; HSV augment: inactive; Ins promoter up: -0.03; Insulin prom inh: 61

How did CC(C)C(c1nnnn1Cc1ccc(F)cc1)N1CCN(C2CCCC2)CC1 (stereo not given) do in these assays?
Tb hexokinase: 2; ROMK mod: -4.6*; HSV augment: inactive; Ins promoter up: -0.28; ROMK retest: 0.059*

What do the screens show for `N#C/C(=C\c1ccc(N2CCOCC2)o1)C(=O)NC1CCCCC1`?
Tb hexokinase: -9; Ins promoter up: 1.9; ROMK retest: 0.035*

Results for CCOC(=O)c1c(C)n(C)c2ccc(OC)c(NC(=O)CCN3CCC(Cc4ccccc4)CC3)c12 ?
Tb hexokinase: 10; HSV augment: inactive; ROMK retest: 0.063*

Results for Cc1cc(/C=C2\Sc3ccccc3N2C)cc(C)[n+]1CC1CCCO1 (stereo not given) ?
Tb hexokinase: 4; ROMK mod: -4.8*; Ins promoter up: inconclusive; ROMK retest: 0.028*

What do the screens show for `CCC(NC(=O)Nc1nnc(C(F)(F)F)s1)(C(F)(F)F)C(F)(F)F`?
Tb hexokinase: 2; ROMK mod: -5.8*; HSV augment: inactive; Ins promoter up: -0.4; ROMK retest: 0.062*

How did COc1ccc(Br)cc1CNC(=O)Cc1c(C(=O)O)[nH]c2ccc(Cl)cc12 do in these assays?
Tb hexokinase: 8; ROMK mod: 0.018; HSV augment: inactive; Ins promoter up: -0.34

How did COc1ccc(OCC(=O)NNc2c3ccccc3nc3ccccc23)cc1 do in these assays?
Tb hexokinase: -1; HSV augment: inactive; Ins promoter up: 1.4; Insulin prom inh: -28; ROMK retest: inconclusive

Results for CCn1cc(C(=O)OCC(=O)c2cc(C)n(-c3ccccc3)c2C)c(=O)c2ccc(C)nc21 ?
Tb hexokinase: 1; ROMK mod: -0.36; HSV augment: inactive; Ins promoter up: 0.29; Insulin prom inh: -81

What do the screens show for `COc1ccc(Cn2nnnc2C(c2ccc(F)cc2)N2CCN(C3CCCC3)CC2)cc1` (stereo not given)?
Tb hexokinase: 3; ROMK mod: -4.2*; HSV augment: inactive; Ins promoter up: -1.1; Insulin prom inh: 0; ROMK retest: 0.053*

What do the screens show for `CCOC(=O)c1cc2cc(OC)ccc2[nH]1`?
Tb hexokinase: -31; ROMK mod: -1.2; HSV augment: inactive; Ins promoter up: -0.9; Insulin prom inh: -113; ROMK retest: 0.072

What do the screens show for `CS(=O)(=O)N(CC(=O)Nc1ccccc1C(=O)N1CCCC1)c1ccc2c(c1)OCO2`?
Tb hexokinase: 1; ROMK mod: 0.78; HSV augment: inactive; Ins promoter up: 1.1; Insulin prom inh: -38

How did CCc1cc2c(SCC#N)ncnc2s1 do in these assays?
Tb hexokinase: -6; ROMK mod: 0.49; HSV augment: inactive; Ins promoter up: -0.63

What do the screens show for `COc1ccc(C(=O)CCN2CCN(c3ccccc3F)CC2)cc1`?
Tb hexokinase: -3; ROMK mod: -10*; HSV augment: inactive; Ins promoter up: 1.1; Insulin prom inh: -26; ROMK retest: 0.077

How did CCn1cc(Cl)c(C(=O)Nc2ccccc2C(N)=O)n1 do in these assays?
Tb hexokinase: 0; ROMK mod: -1.3; HSV augment: inactive; Ins promoter up: -0.11

Results for O=C(CN1CCN(Cc2ccccc2)CC1)Nc1ccc([N+](=O)[O-])cc1C(=O)Nc1ccccc1F ?
Tb hexokinase: 1; HSV augment: inactive; Ins promoter up: -0.23; Insulin prom inh: -4; ROMK retest: 0.058*

Results for COc1c(C)cc(C(=O)C2CCCN(C(=O)/C=C/c3ccccn3)C2)cc1C (stereo not given) ?
Tb hexokinase: 0; ROMK mod: -0.28; HSV augment: inactive; Ins promoter up: -1.1

Results for COc1ccc(/C=N/Nc2ccc(C(F)(F)F)cc2[N+](=O)[O-])cc1O ?
Tb hexokinase: -12; ROMK mod: 0.17; HSV augment: inactive; Ins promoter up: -0.57; Insulin prom inh: -10

What do the screens show for `CCSc1ncnc2c1sc1nc(-c3ccco3)c3c(c12)CC(C)(C)OC3`?
Tb hexokinase: -1; Ins promoter up: 0.24; Insulin prom inh: -20; ROMK retest: 0.08

What do the screens show for `C=CCNc1nc(-c2ccc(O)c(C(N)=O)c2)cs1`?
Tb hexokinase: -15; ROMK mod: 0.6; HSV augment: inactive; Ins promoter up: 0.1; Insulin prom inh: 10; ROMK retest: 0.082

Results for COc1ccc(-c2ccnc(-c3ccc(O)cc3)n2)cc1 ?
Tb hexokinase: -1; ROMK mod: 3.2*; HSV augment: inactive; Ins promoter up: 0.48; ROMK retest: 0.086

How did CCC(O)(CC)C(=O)N/N=C/c1cc(Br)cc(Br)c1O do in these assays?
Tb hexokinase: -9; HSV augment: inactive; Ins promoter up: -0.18

Results for c1ccc2c(-c3ccncc3)c[nH]c2c1 ?
Tb hexokinase: -4; ROMK mod: 4*; HSV augment: inactive; Ins promoter up: 0.45; Insulin prom inh: 45; ROMK retest: 0.091

Results for O=C1Nc2ccccc2/C1=C/c1cnc(-c2ccccc2)[nH]1 ?
Tb hexokinase: 8; HSV augment: inconclusive; Ins promoter up: 0.07; ROMK retest: 0.048*
